A selection: hits, their analogues and other compounds. The true share with any hit is near 7.3%.
NPC1 prom act – activators of NPC1 promoter; Huh7 NPC1 promoter luciferase reporter, 24 h; Potency, µM (top dose mostly 9.22 µM), for the others: top-dose activation, hits mostly activators; 2.4% of 320,000 active; further: % of control where 0% means no effect; nearly all actives have a fitted effect of over 60% in size
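Huh7 reporter cells (NPC1 promoter driving luciferase) are dosed with compound for 24 h at 37 °C, 5% CO2; luciferase detection reagent is then added and luminescence measured after 10 min at ambient temperature.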
Rab9 promoter act – activators of Rab9 promoter. Huh7 Rab9 promoter-luciferase reporter, luminescence, 24 h. 2.8% of 320,000 active. Potency, µM (series often up to 9.22 µM), without a hit: at the top dose activation, negative = inhibition, usual class: activators. AID 485297; further: % of control where 0% means no effect; nearly all actives have a fitted effect of over 60% in size
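Huh7 cells stably carrying Rab9 promoter–luciferase reporter, plated 1500 cells/well, compound added after 2 h and incubated 24 h at 37 °C; luciferase luminescence then read after 10 min with detection reagent.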
SMN2 splice up – increases expression of the SMN2 splice variant | Potency, µM (highest dose often 46.1 µM), inactives show at the highest dose activity change, positive = activation, hits mostly activators | 2.8% of 210,000 active | HEK293 SMN2-luciferase splicing reporter, luminescence, 30-36 h; further: % of control where 0% means no effect; nearly all actives have a fitted effect of over 55% in size
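HEK293 cells carry an SMN2 minigene-luciferase reporter in which exon 7 inclusion puts luciferase in frame. Cells were seeded at 2000 cells/well, attached for 10-12 hours, then exposed to compounds for 30-36 hours at 37C before ONE-Glo luminescence.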
FLuc counter – inhibits or activates purified firefly luciferase, miR-21 counter-screen | AID 588342 | purified FLuc, Km substrates, luminescence inhibition | Potency, µM (doses to about 57.5 µM), inactives show top-dose activity change, negative = inhibition, most hits filed as inhibitors | 6.9% of 360,000 active;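 further: plate controls were vehicle for no effect and reference inhibitor for full effect; nearly all actives have a fitted effect of over 55% in size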
Target sequence (P08659 whole entry, looked up): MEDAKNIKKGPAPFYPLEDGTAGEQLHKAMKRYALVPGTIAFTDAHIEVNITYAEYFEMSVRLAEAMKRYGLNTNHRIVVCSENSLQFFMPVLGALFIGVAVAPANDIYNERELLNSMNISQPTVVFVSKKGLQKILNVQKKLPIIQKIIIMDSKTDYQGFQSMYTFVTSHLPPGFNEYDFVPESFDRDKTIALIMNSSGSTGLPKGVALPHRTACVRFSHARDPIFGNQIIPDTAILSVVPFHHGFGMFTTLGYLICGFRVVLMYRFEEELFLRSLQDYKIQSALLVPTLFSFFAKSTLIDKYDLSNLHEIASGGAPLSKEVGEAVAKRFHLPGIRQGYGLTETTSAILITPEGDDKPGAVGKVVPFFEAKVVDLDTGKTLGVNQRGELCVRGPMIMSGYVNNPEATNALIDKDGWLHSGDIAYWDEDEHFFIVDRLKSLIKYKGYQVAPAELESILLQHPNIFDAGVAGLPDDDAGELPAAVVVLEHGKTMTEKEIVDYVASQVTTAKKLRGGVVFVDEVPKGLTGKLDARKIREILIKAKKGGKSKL
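Purified P. pyralis luciferase (10nM final) with 10uM D-luciferin and 10uM ATP (Km levels) in 50mM Tris acetate pH 7.5, 10mM Mg acetate, 0.01% Tween-20, 0.05% BSA; qHTS 6-point titration, ~60 µM downward; luminescence read.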
Luc counter – blocks Kinase-Glo luciferase, a counter-screen artifact | Q27757 | Kinase-Glo luciferase, ATP luminescence, 8 min | Potency, µM (highest dose often 38.3 µM), for the others: top-dose activity change, negative = inhibition, actives largely listed as inhibitors | 0.28% of 200,000 active | AID 1379; further: on the % scale 0 is the no-effect control and ±100 the full control effect; nearly all actives have a fitted effect of over 60% in size
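Substrate mix (final 50 mM imidazole pH 7.2, 50 mM KCl, 7 mM MgCl2, 10 uM ATP, 0.01% Tween 20, 0.05% BSA) plus pin-tool compound, then Kinase-Glo detection mix; 8 min ambient, luminescence read.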
* hit, by the source's call; ? = inconclusive; nt = not tested or not shown; [ ] = dose if it differs, or a comment. The call rests on the fitted dose curve; in most records, active means well fitted curve in the direction sought with a large enough effect; inconclusive means small, poorly fitted or top-dose-only effect, or another doubt; inactive means no such curve, though single readings can be large; an effect the other way counts as inactive or inconclusive. Potency means the concentration at half of the fitted maximal effect.

SMILES	NPC1 prom act	Rab9 promoter act	SMN2 splice up	FLuc counter	Luc counter
O=C(Nc1ccc(O)cc1)c1cc2ccccc2c(=O)s1	4µM*	?	nt	?	-2%
c1ccc2c(Cn3nnc4ccccc43)cccc2c1	1%	-5%	5%	2%	0%
COc1ccc(OCc2cc(C(=O)NCC3CCCCO3)no2)c(Cl)c1 (stereo not given)	?	4µM*	nt	?	nt
O=C(Nc1ccc2c(c1)OCCO2)N1CCN(c2ccccc2)CC1	20%	17%	4%	?	-1%
CCC1CN(S(=O)(=O)c2cc(-c3cc(C)no3)ccc2C)c2cc(Cl)ccc2O1 (stereo not given)	nt	nt	nt	-1%	nt
O=c1c(-c2ccccc2)nc2cnc(N3CCNCC3)nc2n1Cc1cccs1	nt	nt	-9%	nt	-2%
Cc1ccccc1Nc1nc(N)nc(COC(=O)c2ccccc2)n1	?	2.2µM*	?	15µM*	-2%
COc1ccc(CCNC(=O)c2cc3c(=O)[nH]c4ccc(C)cc4c3s2)cc1OC	nt	nt	-7%	-7%	nt
COC(=O)[C@@H](NC(=O)O[C@@H]1C(=O)c2cc(Br)ccc2O[C@H]1c1ccc2c(c1)OCO2)C(C)C	nt	nt	-3%	nt	1%
CCCS(=O)(=O)Nc1cccc(-c2cn3ccc(C)cc3n2)c1	nt	nt	13µM*	12µM*	nt
Fc1ccccc1-c1nc(-c2cnccc2C(F)(F)F)no1	1%	10%	nt	?	nt
COc1ccc2c(CNCc3ccco3)c(C(=O)O)n(Cc3cccc(F)c3)c2c1	nt	nt	nt	-16%	nt
CC1N(C)c2cc(NC(=O)c3ccco3)ccc2C1(C)C (stereo not given)	3.2µM*	1µM*	16µM*	9.5µM*	-5%
Cn1c(N/N=C/c2c[nH]c3ccccc23)nc2ccccc21	?	?	-109%	1.5µM*	-7%
CC(C)(C)c1cc2c(O)c(c1)Cc1cc(C(C)(C)C)cc(c1O)Cc1cc(C(C)(C)C)cc(c1O)Cc1cc(C(C)(C)C)cc(c1O)Cc1cc(C(C)(C)C)cc(c1O)Cc1cc(C(C)(C)C)cc(c1O)Cc1cc(C(C)(C)C)cc(c1O)Cc1cc(C(C)(C)C)cc(c1O)C2	nt	nt	-7%[9.22 µM]	nt	-12%[7.66 µM]
Cc1ccc(-c2cc(C(=O)NC3=NCCS3)c3ccccc3n2)cc1C	1%	7%	14µM*	0.85µM*	-3%
COc1cccc(NC(=O)C(=O)NCCCN2CCCC2=O)c1	?	28%	nt	19µM*	nt
COc1ccc(-c2nnc(SCC(=O)Nc3ccccc3OC)o2)cc1	2.8µM*	1.6µM*	11µM*	27µM*	0%
CCOC(=O)c1ccc(NC(=O)CC2C(=O)N(c3cccc(OC)c3)C(=O)N2Cc2ccc(OC)cc2)cc1 (stereo not given)	nt	nt	-5%	2%	nt
NC(=O)C1CCN(c2nc(-c3cccc(N)c3)cs2)CC1	3%	2%	nt	?	nt
Cc1cc(NCc2ccccn2)n2nc(C)c(-c3ccc(Cl)cc3)c2n1	-11%	-32%	nt	?	nt
CCCN1C(=O)c2ccc(C(=O)Nc3nccs3)cc2C1=O	-2%	-5%	-16%	?	0%
Cc1ccc2c(c1)cc1c(=O)n(Cc3cccc(Cl)c3)nc(C)n12	nt	nt	-7%	1%	nt
O=C(N/N=C\C=C\c1ccc2c(c1)OCO2)c1cccnc1	8%	3%	-1%	17µM*	0%
CN(C)c1ccc(C(=S)NCc2ccco2)cc1	?	0.45µM*	-15%	13µM*	-2%
SMILES	NPC1 prom act	Rab9 promoter act	SMN2 splice up	FLuc counter	Luc counter
CCOC(=O)Cc1csc(NC(=O)c2cc(C)cc(C)c2)n1	-2%	-8%	-10%	-18%	-3%
Cc1cc(-c2nc3ncccc3o2)ccc1NC(=O)c1ccc(Cl)cc1	nt	nt	3%	2%	nt
COc1cc(/C=N/N2CCN(c3ccccc3OC)CC2)ccc1OC(C)=O	4%	3%	nt	19µM*	nt
O=C(Nc1cccc(-c2nc3ccccc3o2)c1)c1cccc2c(Cl)cccc12	nt	nt	3%	-1%	nt
COc1ccc(NC(=O)CCNS(=O)(=O)c2ccc3c(c2)CCN3C(=O)C2CC2)cc1Cl	nt	nt	nt	-10%	nt
CCOC(=O)c1ccccc1NC(=O)c1c(C)oc2ncnc(N3CCOCC3)c12	nt	nt	nt	-14%	nt
CCCCN(C)C(=O)CN1C(=O)CCn2nc(-c3cn(C)c4ccccc34)cc21	nt	nt	nt	-11%	nt
CCC(Oc1ccccc1)C(=O)Nc1ccc(O)c(-c2nc3cc(C)ccc3o2)c1 (stereo not given)	nt	nt	nt	15µM*	nt
Cc1ccc2nc(CSc3nc(C)ccc3C#N)[nH]c2c1	?	0.56µM*	2.5µM*	0.54µM*	-18%
Fc1cccc(/C=N/Nc2cc(N3CCOCC3)ncn2)c1	1.8µM*	2µM*	nt	4.8µM*	nt
O=C(Nc1ccc(Br)c(C(F)(F)F)c1)c1ccccc1	-4%	-1%	-13%	19µM*	2%
CCCn1cc(S(=O)(=O)c2ccccc2)c(=O)c2cc(F)c(N3CCCC(C)C3)cc21 (stereo not given)	nt	nt	nt	-8%	nt
COc1ccc(NC2=Nc3cccc4cccc2c34)cc1	-2%	-2%	-11%[1.84 µM]	13µM*	-1%
Cc1ccc2nc(-c3ccc(Cl)s3)c(Nc3ccc4c(c3)OCCO4)n2c1	nt	nt	14%	?	nt
Cc1ccc(NC(=O)Nc2ccc3c(c2)nc(C)n3C)cc1	1.4µM*	0.5µM*	nt	3µM*	0%
COc1cc(NC(=O)c2cc(Cl)ccc2Cl)ccc1NC(=O)c1cc2ccccc2o1	nt	nt	-23%	7%	nt
COc1ccc(-c2nn(-c3ccccc3)cc2/C=N/Nc2ccc3ccccc3n2)cc1OC	-5%	-19%	-66%	11µM*	3%
Cc1cccc(NC(=O)c2ccc(-n3c(C)nnc3C)cc2)c1	nt	nt	nt	-2%	nt
CCOc1ccc2c(c1)c(=O)c(S(=O)(=O)c1ccc(CC)cc1)cn2Cc1cccc(Cl)c1	nt	nt	-3%	2%	nt
NC(=O)c1c(NC(=O)c2ccncc2)sc2c1CCCCCC2	-5%	0%	nt	12µM*	nt
Cc1cc(NC(=O)CCN2C(=O)/C(=C/c3ccccc3F)SC2=S)no1	-2%	1%	-17%	-3%	1%
COc1cccc(OC)c1C(=O)NNC(=O)c1cccc(COc2ccc3c(c2)CCC3)c1	0.45µM*	0.56µM*	1.4µM*	4.8µM*	-2%
CCCOc1ccc(-c2nn(-c3ccccc3)cc2C2NC(=O)NC(C)=C2C(=O)OC(C)C)cc1 (stereo not given)	nt	nt	-12%	-10%	nt
Cc1noc(NS(=O)(=O)c2ccc(NC(=O)c3oc4ccc(Cl)cc4c3C)cc2)c1C	-2%	16%	nt	17µM*	nt
CCC(=O)NC(=S)Nc1cccc(NC(=O)CC)c1	-3%	-9%	1%	14%	-3%
Cc1nn(CC2CCCCC2)c(N)c1-c1ccccc1	29%	?	-13%	17µM*	-5%
Cc1csc(NC(=O)c2ccccc2)n1	4µM*	3.5µM*	nt	9.5µM*	nt
CCCCC(=O)N/C(N)=N/c1nc2ccccc2o1	1.3µM*	1.8µM*	nt	3µM*	nt
COc1cccc(C(=O)Nc2nnc(C(C)C)s2)c1	3.5µM*	1µM*	2.5µM*	3.4µM*	-6%
CC(C)(C)c1ccc(C(=O)c2c[nH]c(C(=O)NCc3cccnc3)c2)cc1	17%	24%	-6%	7.6µM*	8%

Assay outcomes as filed in PubChem BioAssay.
